Hit rate of the full screen: of about 5,500 compounds, about 2,000 (36%) were called active. About 18% were inconclusive and are not listed. Cut-off read from the data, not from the text of the source: active = normalized growth mostly below about 0.91 (no sharp cut-off); inconclusive = no clear call, values can overlap the other calls; inactive = mostly above about 0.92. This is one part of the list.
Assay: chemical genetic growth profiling, strain panel (AID 1159580);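 note: tested at 20 µM; growth read once vehicle control cultures reached saturation at 30 °C; 1 = growth at the plate median or of vehicle wells; lower values mean less growth of the strain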
Settings: S. cerevisiae deletion strains, growth OD

Measured: normalized growth

COc1ccccc1-c1coc2cc(O)ccc2c1=O
inactive: locus YBR021W, strain FUR4, hits give low values 0.987 | locus YBR229C, strain ROT2, hits give low values 1.01 | locus YCL029C, strain bik1, hits give low values 1 | locus YDL035C, strain GPR1, hits give low values 0.983 | locus YDL074C, strain BRE1, hits give low values 1.02 | locus YDL101C, strain DUN1, hits give low values 0.995 | locus YDL134C, strain PPH21, hits give low values 0.963 | locus YDL185W, strain tfp1, hits give low values 0.999 | locus YDL192W, strain arf1, hits give low values 1 | locus YDR101C, strain arx1, hits give low values 0.996 | locus YDR162C, strain NBP2, hits give low values 0.986 | locus YDR318W, strain mcm21, hits give low values 1.01 | locus YDR388W, hits give low values 1.03 | locus YDR502C, strain sam2, hits give low values 1.02 | locus YEL061C, strain CIN8, hits give low values 1.02 | locus YER110C, hits give low values 1.02 | locus YER155C, strain BEM2, hits give low values 1.02 | locus YER167W, strain BCK2, hits give low values 1.03 | locus YGL078C, strain dbp3, hits give low values 1 | locus YGL086W, strain mad1, hits give low values 1.01 | locus YGL248W, strain PDE1, hits give low values 1.01 | locus YGR078C, strain PAC10, hits give low values 0.995 | locus YGR135W, strain pre9, hits give low values 0.999 | locus YGR252W, strain gcn5, hits give low values 0.88 | locus YHR030C, strain SLT2, hits give low values 1.02 | locus YHR079C, strain IRE1 (second series), hits give low values 1.02 | locus YHR094C, strain hxt1, hits give low values 1.02 | locus YHR129C, strain ARP1, hits give low values 1.03 | locus YHR200W, strain rpn10, hits give low values 1.03 | locus YIL066C, strain RNR3, hits give low values 1.01 | locus YIL073C, strain SPO22, hits give low values 1.05 | locus YIL125W, strain kgd1, hits give low values 1.02 | locus YIR030C, strain dcg1, hits give low values 1.01 | locus YJL095W, strain BCK1, hits give low values 1.04 | locus YJL134W, strain LCB3, hits give low values 1.02 | locus YJL168C, strain set2, hits give low values 1.02 | locus YJL187C, strain SWE1 (second series), hits give low values 0.998 | locus YJR043C, strain POL32, hits give low values 0.971 | locus YKL009W, strain mrt4, hits give low values 0.993 | locus YKL068W, hits give low values 1 | locus YKL085W, strain MDH1 (second series), hits give low values 1 | locus YKL085W, strain MDH1, hits give low values 1 | locus YKL190W, strain CNB1, hits give low values 1.02 | locus YKR001C, strain vps1, hits give low values 0.979 | locus YLR039C, strain RIC1, hits give low values 1.03 | locus YLR058C, strain SHM2, hits give low values 1.01 | locus YLR102C, strain apc9, hits give low values 1.01 | locus YLR262C, strain YPT6, hits give low values 0.991 | locus YLR268W, strain sec22, hits give low values 0.997 | locus YLR330W, strain CHS5, hits give low values 1.03 | locus YLR342W, strain FKS1 (second series), hits give low values 0.992 | locus YLR371W, strain rom2, hits give low values 1.02 | locus YLR418C, strain cdc73, hits give low values 0.969 | locus YML016C, strain PPZ1, hits give low values 1.04 | locus YML032C, strain rad52, hits give low values 1.02 | locus YML124C, strain tub3, hits give low values 1.01 | locus YMR078C, strain ctf18, hits give low values 1.01 | locus YMR223W, strain ubp8, hits give low values 0.999 | locus YMR263W, strain SAP30, hits give low values 1 | locus YMR307W, strain GAS1, hits give low values 0.909 | locus YNL067W, strain RPL9B, hits give low values 0.987 | locus YNL233W, strain BNI4, hits give low values 1.02 | locus YNL250W, strain rad50, hits give low values 1.02 | locus YNL271C, strain bni1, hits give low values 1.02 | locus YNL298W, strain CLA4, hits give low values 1 | locus YNL307C, strain MCK1, hits give low values 1.02 | locus YNR052C, strain pop2, hits give low values 1.01 | locus YOL006C, strain TOP1, hits give low values 1.08 | locus YOL012C, strain htz1 1.12 | locus YOL147C, strain pex11, hits give low values 1.01 | locus YOR061W, strain CKA2, hits give low values 1.01 | locus YOR069W, strain VPS5, hits give low values 1.02 | locus YOR136W, strain idh2, hits give low values 1.03 | locus YOR144C, strain elg1, hits give low values 0.999 | locus YOR184W, strain ser1, hits give low values 0.981 | locus YOR316C, strain cot1, hits give low values 1.03 | locus YPL055C, strain LGE1, hits give low values 1 | locus YPL241C, strain CIN2, hits give low values 0.996 | locus YPR119W, strain clb2, hits give low values 1 | locus YPR141C, strain kar3, hits give low values 1.01 | locus YPR163C, strain tif3, hits give low values 1.02 | locus YPR167C, strain met16, hits give low values 1.01 | strain wtn01, hits give low values 0.986

— PubChem BioAssay AID1159580 (chemical genetic matrix, 2015)
